Screens deposited in PubChem BioAssay by National Center for Advancing Translational Sciences (NCATS).
Six1-Eya2 inh – qHTS Assay for Inhibitors of the Six1/Eya2 Interaction; hit rate 0.56% among 360,000; activity change, % (concentration not given with the values); AlphaScreen GST-Six1/His-Eya2 binding, biochemical; hits give low values; AID 651725, 2012; Homeobox protein SIX1 (Homo sapiens) + Protein phosphatase EYA2 (Homo sapiens), …; in the data active means activity change below about -65%; inconclusive means mostly about -30% to -63%
Target sequence (O00167 whole entry, looked up): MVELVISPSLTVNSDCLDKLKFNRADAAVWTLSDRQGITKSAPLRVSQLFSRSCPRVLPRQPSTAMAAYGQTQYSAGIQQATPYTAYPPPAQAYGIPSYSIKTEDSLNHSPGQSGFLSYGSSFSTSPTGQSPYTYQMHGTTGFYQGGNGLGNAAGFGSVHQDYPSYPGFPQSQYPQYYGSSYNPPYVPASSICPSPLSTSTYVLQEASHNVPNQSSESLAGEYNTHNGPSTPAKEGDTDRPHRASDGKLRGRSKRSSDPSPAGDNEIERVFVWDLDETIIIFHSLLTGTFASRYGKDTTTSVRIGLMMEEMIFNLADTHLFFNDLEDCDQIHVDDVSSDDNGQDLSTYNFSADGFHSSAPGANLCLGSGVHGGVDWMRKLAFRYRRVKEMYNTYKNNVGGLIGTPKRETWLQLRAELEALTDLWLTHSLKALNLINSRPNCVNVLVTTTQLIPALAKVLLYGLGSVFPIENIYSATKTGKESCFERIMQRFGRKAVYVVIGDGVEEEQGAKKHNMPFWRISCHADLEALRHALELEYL
Target sequence (Q15475 whole entry, looked up): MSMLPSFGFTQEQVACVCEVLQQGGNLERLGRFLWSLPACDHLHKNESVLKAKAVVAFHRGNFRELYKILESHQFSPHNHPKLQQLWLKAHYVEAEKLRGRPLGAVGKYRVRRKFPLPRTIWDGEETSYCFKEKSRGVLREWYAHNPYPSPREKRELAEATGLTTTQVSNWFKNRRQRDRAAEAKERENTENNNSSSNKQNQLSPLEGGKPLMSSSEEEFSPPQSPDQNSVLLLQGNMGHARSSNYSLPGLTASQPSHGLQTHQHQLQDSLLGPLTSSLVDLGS
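GST-Six1 + His-Eya2 (5X stock: 250/500 nM); Tris pH 8.0, 300 mM NaCl, 0.05% BSA, 0.02% Tween 20; GSH donor/Ni acceptor beads; 1 h 37 °C dark; AlphaScreen readout.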
IL-1B inflam inh – qHTS for Inhibitors of Inflammasome Signaling: IL-1-beta AlphaLISA Primary Screen; hit rate 4.7% among 360,000; AID 743279, 2014; THP-1 LPS/ATP IL-1B secretion, AlphaLISA, 16 h; hits give low values; activity change, % at 57.5 µM; in the data active means activity change below about -50%; inconclusive means mostly about -30% to -49%
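THP-1 cells pretreated 1 hr with compounds (up to 57.5 uM final), then stimulated with LPS (250 ng/mL final) plus ATP (1.25 mM final); secreted IL-1B measured by AlphaLISA after 16 hr, decreased signal indicating inhibition.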
TDP1 block – qHTS Assay for Inhibitors of Tyrosyl-DNA Phosphodiesterase (TDP1); Tyrosyl-DNA phosphodiesterase 1 (Homo sapiens), Q9NUW8; recombinant TDP1, AlphaScreen DNA substrate cleavage; Potency, µM (titrated, usually from 130 µM), without a hit: at the highest dose activity change, negative = inhibition, most hits filed as inhibitors; hit rate 0.28% among 350,000; AID 485290, 2010; further: potency means the concentration at half of the fitted maximal effect; nearly all actives have a fitted effect of over 40% in size
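Tdp1 1 nM final; 15 min RT w/ cpd; substrate 15 nM, 5 min; beads 10 ug/ml, 10 min; AlphaScreen read. Neg ctrl: no enzyme.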
TDP1 cell noCPT – qHTS for Inhibitors of human tyrosyl-DNA phosphodiesterase 1 (TDP1): qHTS in cells in absence of CPT; Potency, µM (titrated, usually from 46.2 µM), for the others: at the highest dose activity change, negative = growth inhibition, hits mostly inhibitors; AID 686978, 2013; DT40 Tdp1-/- hTDP1 cells, no CPT, ATP luminescence, 48 h; hit rate 15% among 420,000; further: potency means the concentration at half of the fitted maximal effect; nearly all actives have a fitted effect of over 55% in size
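Cells were dispensed at 400 per well, compounds added by pin tool, plates incubated ≥48 hr at 37 °C, then CellTiter-Glo added for 30 min at room temperature before luminescence reading. Line: DT40 Tdp1-/- complemented with hTDP1; camptothecin omitted.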
CtBP-E1A blk – qHTS Assay for Inhibitors of the CtBP/E1A Interaction; CtBP / adenovirus E1A interaction (AlphaScreen); AlphaScreen GST-E1A/His-CtBP binding, 1536-well; hits give low values; activity change, % (concentration not given with the values); hit rate 0.49% among 340,000; AID 651724, 2012; in the data active means activity change below about -65%; inconclusive means mostly about -30% to -63%
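Homogeneous bead-based format: GST-tagged E1A captured on glutathione donor beads, His-tagged CtBP on nickel acceptor beads; compounds precede bead addition by 2 h at 37 °C.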
DT40 TDP1 CPT – qHTS for Inhibitors of human tyrosyl-DNA phosphodiesterase 1 (TDP1): qHTS in cells in presence of CPT. chicken DT40 Tdp1-/-;hTDP1 cells + 20 nM CPT, ATP luminescence, 48 h. Potency, µM (top dose mostly 46.2 µM), for the others: at the highest dose activity change, negative = growth inhibition, usual class: inhibitors. AID 686979, 2013. hit rate 12% among 420,000; further: potency means the concentration at half of the fitted maximal effect; nearly all actives have a fitted effect of over 55% in size
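Cell growth measured by CellTiter-Glo luminescence after a minimum 48 h, 37 C compound exposure with 20 nM CPT in Tdp1-knockout DT40 cells stably expressing hTDP1, seeded 400/well; qHTS titration format.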
* = called active by the depositor; [ ] = remark or other dose. The list is not random: actives were taken first. Their share in the collection is about 18%. Unless noted, the call rests on the fitted dose curve; in most records, active means well fitted curve in the direction sought with a large enough effect; inconclusive means small, poorly fitted or top-dose-only effect, or another doubt; inactive means no such curve, though single readings can be large; an effect the other way counts as inactive or inconclusive. On the % scale 0 is the no-effect control and ±100 the full control effect.

O=C(Cc1cccs1)N(CC1CCCO1)C1(C(=O)NC2CCCC2)CCCCC1 (centres undefined) was read as Six1-Eya2 inh -1, IL-1B inflam inh -18, TDP1 block 4%, TDP1 cell noCPT 16µM*, CtBP-E1A blk -4 and DT40 TDP1 CPT inconclusive.
CN(C)c1ccc(/C=C/c2nnnn2-c2ccccc2)cc1 was read as Six1-Eya2 inh -6, IL-1B inflam inh inconclusive, TDP1 block -3%, TDP1 cell noCPT inconclusive, CtBP-E1A blk -4 and DT40 TDP1 CPT inconclusive.
`N=c1sc2ccccc2n1-c1ccccc1` gave Six1-Eya2 inh 0, IL-1B inflam inh 10, TDP1 block 2%, TDP1 cell noCPT 26µM*, CtBP-E1A blk 4 and DT40 TDP1 CPT inconclusive.
Cc1ccn2c(=O)c(C(=O)NCCCN3CCCCC3C)c(O)nc2c1 (centres undefined) was read as Six1-Eya2 inh 0, IL-1B inflam inh 6, TDP1 block 1%, TDP1 cell noCPT 2%, CtBP-E1A blk -2 and DT40 TDP1 CPT 10%.
CCc1c(-c2ccccc2)nc2ccccc2c1C(=O)NCCc1ccccc1 was read as TDP1 block 5%, TDP1 cell noCPT 23µM* and DT40 TDP1 CPT inconclusive.
Cc1ccc2nc(NC(=O)CSc3nccn3Cc3ccc(F)cc3)sc2c1 was read as TDP1 block 8%, TDP1 cell noCPT 18µM* and DT40 TDP1 CPT 16µM*.
Screening COc1ccc(C(=O)/C=C/c2ccc(F)cc2)c(OC(=O)c2ccc([N+](=O)[O-])cc2)c1 returned Six1-Eya2 inh -6, IL-1B inflam inh -94*, TDP1 block 5%, TDP1 cell noCPT 21µM*, CtBP-E1A blk -2 and DT40 TDP1 CPT inconclusive.
Screening COc1ccc(CNC(=O)c2cc(=O)c3cc(C)c(C)cc3o2)cc1 returned Six1-Eya2 inh 7, IL-1B inflam inh 20, TDP1 cell noCPT -10% and DT40 TDP1 CPT 0%.
`CCOc1ccc(S(=O)(=O)N2CCN(CC)CC2)cc1NC(=O)c1ccccc1F` gave Six1-Eya2 inh inconclusive, IL-1B inflam inh -23, TDP1 cell noCPT inconclusive, CtBP-E1A blk inconclusive and DT40 TDP1 CPT -5%.
COc1cccc(OCC(=O)Nc2ccncc2)c1 was read as Six1-Eya2 inh -1, IL-1B inflam inh 15, TDP1 cell noCPT inconclusive, CtBP-E1A blk 7 and DT40 TDP1 CPT 1%.
For O=C(CCC(=O)N1CCSc2ccccc21)Nc1ccc(Cl)cc1 the results were TDP1 block 3%, TDP1 cell noCPT 21µM* and DT40 TDP1 CPT 15µM*.
Screening COCCCN1C(=O)c2[nH]nc(-c3ccccc3O)c2C1c1ccc(OC)cc1 (centres undefined) returned TDP1 block 10%, TDP1 cell noCPT 29µM* and DT40 TDP1 CPT 16µM*.
`CSc1ccc(/C=N/NC(=O)c2cccs2)cc1` gave Six1-Eya2 inh -1, IL-1B inflam inh -17, TDP1 block 1%, TDP1 cell noCPT inconclusive, CtBP-E1A blk 6 and DT40 TDP1 CPT -40%.
For CCOc1ccc(C(=O)NC(=S)NC2CCCC2)cc1[N+](=O)[O-] the results were Six1-Eya2 inh -18, IL-1B inflam inh -13, TDP1 block 8%, TDP1 cell noCPT inconclusive, CtBP-E1A blk -9 and DT40 TDP1 CPT inconclusive.
Screening COc1cc2c(cc1OC)C(c1ccccc1[N+](=O)[O-])=NCC2 returned Six1-Eya2 inh -6, IL-1B inflam inh 47, TDP1 cell noCPT 2.9µM*, CtBP-E1A blk -12 and DT40 TDP1 CPT 5.8µM*.
For CC(C)n1c(=O)c2ccccc2n1Cc1cn(C2CCCC2)nn1 the results were Six1-Eya2 inh 9, IL-1B inflam inh 38, TDP1 cell noCPT -8%, CtBP-E1A blk 12 and DT40 TDP1 CPT -5%.
COc1cccc(Cc2nc3ccccc3nc2SCC(=O)N2CCCc3ccccc32)c1 was read as TDP1 block 0%, TDP1 cell noCPT inconclusive and DT40 TDP1 CPT 18µM*.
`Cc1cc(NC(=O)Cn2c(=O)nc(-c3ccccc3F)c3cc(Cl)ccc32)ccc1Br` gave TDP1 block 0%, TDP1 cell noCPT inconclusive and DT40 TDP1 CPT -22%.
Screening C=CCC1(C(=O)NCCO)CCN(C(=O)OC(C)(C)C)CC1 returned Six1-Eya2 inh -3, IL-1B inflam inh 34, TDP1 cell noCPT -2%, CtBP-E1A blk -7 and DT40 TDP1 CPT -5%.
`C#CCOCCOCCOCCNc1nc(N2CCN(C(=O)CCCCCCCCCCNC(=O)[C@H](CO)n3cc(CCCCCN)nn3)CC2)nc(N2CCN(C(=O)CCCCCCCCCCNC(=O)[C@H](CCCN=C(N)N)n3cc(C[C@@H](C)CC)nn3)CC2)n1` gave TDP1 block 14%.
Screening CCOC(=O)C1CCN(c2ncnc3c2[nH]c2cccc(OC)c23)CC1 returned Six1-Eya2 inh -18, IL-1B inflam inh inconclusive, TDP1 block -4%, TDP1 cell noCPT 26µM*, CtBP-E1A blk 0 and DT40 TDP1 CPT inconclusive.
`CCOC(=O)c1c(NC(=O)CNCCOC)sc2c1CCCC2` gave Six1-Eya2 inh -11, IL-1B inflam inh -1, TDP1 block 2%, TDP1 cell noCPT 12µM*, CtBP-E1A blk -3 and DT40 TDP1 CPT inconclusive.
For COc1cccc(N2CCN(Cc3ncc(-c4ccccc4)o3)CC2)c1 the results were Six1-Eya2 inh inconclusive, IL-1B inflam inh -8, TDP1 block 13%, TDP1 cell noCPT -8%, CtBP-E1A blk -21 and DT40 TDP1 CPT -5%.
For CC1(C(=O)Nc2ccc3[nH]ncc3c2)CCN1C(=O)C/C=C/c1ccccc1 (centres undefined) the results were Six1-Eya2 inh 1, IL-1B inflam inh -25, TDP1 cell noCPT 18µM*, CtBP-E1A blk 1 and DT40 TDP1 CPT inconclusive.
